The campaign covered roughly 220,000 compounds. About 830 (0.38%) were called active.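 Rule for the calls: active = compound inhibiting the enzyme by more than half at any dose during confirmatory dose-response retesting; inconclusive = strong single-dose inhibitors picked by rank but not retested; inactive = the rest.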 These entries were drawn from the full list. Potency and affinity values are given separately.
Molecular target: Leucine aminopeptidase (Plasmodium falciparum (isolate 3D7)) (UniProt Q8IL11)
Experiment: P. falciparum M17LAP inhibitors, primary screen, biochemical, fluorogenic H-Leu-NHMec substrate, 1536-well (AID 1619);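 note: plate controls were full reaction with DMSO carrier for no effect and no enzyme background for full effect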
Settings: recombinant M17LAP, H-Leu-NHMec fluorogenic kinetic assay; at 30 µM; hits give high values

Leucine aminopeptidase (Plasmodium falciparum (isolate 3D7)), sequence (Q8IL11 whole entry, looked up): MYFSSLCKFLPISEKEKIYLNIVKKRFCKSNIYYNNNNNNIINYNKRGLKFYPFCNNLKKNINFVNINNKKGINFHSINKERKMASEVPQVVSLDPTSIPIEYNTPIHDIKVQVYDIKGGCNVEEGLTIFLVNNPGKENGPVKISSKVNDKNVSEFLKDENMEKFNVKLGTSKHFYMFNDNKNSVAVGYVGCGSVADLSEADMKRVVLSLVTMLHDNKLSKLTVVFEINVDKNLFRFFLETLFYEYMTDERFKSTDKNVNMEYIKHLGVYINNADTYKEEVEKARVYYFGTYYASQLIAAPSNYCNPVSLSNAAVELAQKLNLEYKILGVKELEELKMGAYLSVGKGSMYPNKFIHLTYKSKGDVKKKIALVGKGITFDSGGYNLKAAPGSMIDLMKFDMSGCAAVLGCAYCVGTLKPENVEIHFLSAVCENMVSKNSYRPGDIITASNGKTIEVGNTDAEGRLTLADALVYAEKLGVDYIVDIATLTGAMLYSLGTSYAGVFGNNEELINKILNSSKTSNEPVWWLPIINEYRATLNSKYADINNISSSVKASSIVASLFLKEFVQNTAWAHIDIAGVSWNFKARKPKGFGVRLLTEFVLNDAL

inhibition, inactive:
COc1cc2nc(C3CCC3)nc(N3CCN(c4ccccc4OC)CC3)c2cc1OC 7.31%
COc1cc(CO)cc(Br)c1OCC(=O)O -4.17%
CCOc1c(Br)cc(CNC2CCCCCCC2)cc1OC -3.96%
CCOc1c(Br)cc(CNc2ccc3c(c2)OCCO3)cc1OC 2.99%
COc1cc(CNc2ccc(N3CCOCC3)cc2)cc(Br)c1OC -2.11%
CCOC(=O)c1nc(Nc2ccc(C(=O)O)cc2)c2ccccc2n1 23.8%
CCOc1ccc(N2C(=O)/C(=C/c3ccccc3)N=C2SC)cc1 2.97%
COC1=C(OC)C(=O)C(CCCCCCCCCCO)=C(C)C1=O -2.37%
CS(=O)(=O)N(CC(=O)NC1CCCCC1)Cc1ccc(Cl)cc1 4.5%
CN(c1cccc(NC(=O)CN2C(=O)c3ccccc3S2(=O)=O)c1)S(C)(=O)=O 51.6%
O=C(CN1C(=O)c2ccccc2S1(=O)=O)Nc1cccnc1 27.9%
CC(C)NC(=O)CN1C(=O)c2ccccc2S1(=O)=O 7.45%
O=C(CN1c2cccc3cccc(c23)S1(=O)=O)Nc1ccccc1 2.82%
O=C(CCN1C(=O)c2ccccc2S1(=O)=O)Nc1ccccc1 6.82%
O=C(CN1C(=O)c2ccccc2S1(=O)=O)NC1CCCCCC1 5.61%
O=C(CN1C(=O)c2ccccc2S1(=O)=O)NC1CCCC1 33.2%
COc1ccc(NC(=O)CN2c3cccc4cccc(c34)S2(=O)=O)c(OC)c1 13.8%
COc1ccc(NS(=O)(=O)c2cccc(C(=O)N/N=C/c3ccc4c(c3)OCCO4)c2)cc1 6.63%
COc1ccccc1-c1noc(-c2cccnc2)n1 -3.7%
CCOC(=O)c1[nH]c(C)c(C(=O)N2CCc3c([nH]c4ccccc34)C2c2ccccn2)c1C (stereo unspecified) -1.65%
COC(=O)C(C(=O)NCC1CCCO1)C1CCCCCC1 (stereo unspecified) 13.6%
CCc1nnc(NC(=O)C(CC)c2ccccc2)s1 (stereo unspecified) -2.8%
CCc1nnc(NC(=O)C(C)C)s1 -5.28%
CCC(Sc1nc2ccccc2s1)C(=O)Nc1nnc(C)s1 (stereo unspecified) 22.9%
COC(=O)CSC(C)C(=O)Nc1nnc(C(C)C)s1 (stereo unspecified) -2.42%
CCOC(=O)CSC(CC)C(=O)Nc1nnc(C(C)C)s1 (stereo unspecified) 20.9%
CC(C)c1nnc(NC(=O)CSc2nc3ccccc3s2)s1 -2.5%
Cc1cc(-c2ccco2)n(CC(=O)NCCN(C)C)n1 -1.86%
CCCCNC(=O)NC12CC3CC(CC(C3)C1)C2 3.38%
S=C(Nc1ccccc1Cl)NC1CC2CCCC(C1)N2C1CC1 (stereo unspecified) 19.9%
COc1ccc(-c2nc3ccccc3[nH]2)cc1 12.5%
COc1ccc(-c2noc(=O)[nH]2)cc1 -9.72%
O=C(CCn1c(=O)oc2ccccc21)Nc1nccs1 0.79%
Nc1cc(C2CCCC2)nn1-c1ccccc1 16.1%
Cc1nn(CC(=O)NCCCN2CCOCC2)c(C)c1[N+](=O)[O-] 3.72%
COC(=O)NCc1cc2cc(Cl)ccc2[nH]1 8.05%
O=S(=O)(Nc1ccn(-c2ccccc2)n1)c1ccc(Br)cc1 21.4%
O=S(=O)(N/N=C\C=C\c1ccccc1)c1ccc(Br)cc1 31.2%
Cc1ccc(C(=O)Nc2ccccc2C(=O)N2CC3(C)CC2CC(C)(C)C3)cc1 (stereo unspecified) -0.05%
COc1ccc(C[C@H]2CN3C(=NC[C@@H]3C(C)C)N2C[C@H](C)NC(=O)c2ccc(C)c(Br)c2)cc1 -1.28%
COc1ccc2c(c1OC)C(=O)OC2Nc1nc(-c2cc3cc(Br)ccc3oc2=O)cs1 (stereo unspecified) -3.55%
COc1ccc2c(c1OC)C(=O)OC2Nc1nc(-c2cc3cc([N+](=O)[O-])ccc3oc2=O)cs1 (stereo unspecified) 42.4%
CSc1nsc(SC)c1CO -0.7%
CC(=O)Nc1c(O)nc(SCC(=O)Nc2c(C)cccc2C)[nH]c1=O 13.4%
CC(=O)Nc1c(O)nc(SCC(=O)Nc2ccc(C(C)=O)cc2)[nH]c1=O 21.4%
Cc1cccc(NC(=O)CSc2nc(C)c(Cc3ccccc3)c(=O)[nH]2)c1 -0.73%
Cc1cccc(NC(=O)CSc2nc3nc(C)cc(C)c3c(=O)[nH]2)c1 15.8%
Cc1cccc(NC(=O)CSc2nc3c(c(=O)[nH]2)CCCC3)c1C 12.7%
Cc1cccc(NC(=O)CSc2nc3c(c(=O)[nH]2)CCC3)c1C 49.7%
S=c1[nH]ncn1/N=C/c1cccc(Oc2ccccc2)c1 13.2%
Cc1ccc(CNc2ccc(S(=O)(=O)N3CCOCC3)cc2[N+](=O)[O-])cc1 -4.05%
CCCC1C2C(=O)N(c3ccccc3)C(=O)C2ON1c1ccccc1 (stereo unspecified) -10.4%
CCc1ccc(OC(=O)c2ccn(CC)n2)cc1 2.96%
CCOC(=O)c1c(C)[nH]c(C)c1C(=O)COC(=O)c1ccc(O)cc1 0.26%
O=C(O)c1ccccc1-c1ccccc1C(=O)Nc1ccccc1 -2.4%
Cc1ccc(NC(=O)c2ccccc2-c2ccccc2C(=O)O)cc1C 4.01%
O=C(CSc1nc2ccc(NC(=O)C3CCCCC3)cc2s1)NCC1CCCO1 (stereo unspecified) 2.95%
O=C(Nc1ccc(N2C(=O)C3CCCCC3C2=O)cc1Cl)c1cccs1 (stereo unspecified) -2.37%
Cc1ccc(-n2c(C)cc(C(=O)COC(=O)C3=NNC(=O)CC3)c2C)cc1 30.1%
COCCn1c(C)cc(C(=O)COC(=O)c2ccc[nH]c2=O)c1C 49.1%
Cc1ccc(-n2c(C)cc(C(=O)COC(=O)c3c(C)noc3C)c2C)cc1 0.29%
Cc1cc(C(=O)COC(=O)c2ccc[nH]c2=O)c(C)n1-c1ccccc1F 8.77%
Cc1cc(C(=O)COC(=O)c2ccc(O)cc2)c(C)n1CCc1ccc(F)cc1 13.2%
Cc1cc(C(=O)COC(=O)c2ccc[nH]c2=O)c(C)n1C 14.9%
Cc1cc(C(=O)COc2ccccc2C(N)=O)c(C)n1C1CC1 -2.25%
Cc1cc(C(=O)COC(=O)C2=NNC(=O)CC2)c(C)n1-c1ccccc1 7.43%
CCCn1c(SCC(=O)NC(=O)Nc2ccc(C)cc2C)n[nH]c1=O -6.72%
O=C(Cn1ccc([N+](=O)[O-])n1)NCCc1c[nH]c2ccccc12 -5.35%
C=CCn1c(=O)c2ccccc2n2c(SCC(=O)Nc3sc(C(=O)N(CC)CC)c(C)c3C(=O)OCC)nnc12 1.64%
O=C(N/N=C/c1ccc2c(c1)OCO2)c1cc(-c2ccc(F)cc2)nc2ccccc12 8.91%
CCCCn1nnnc1NCc1ccc(N2CCCC2)cc1 2.89%
COc1cccc(-n2cn[nH]c2=S)c1 -0.99%
O=C(NC1CCCC1)C(c1ccc(N2CCOCC2)cc1)N(Cc1ccco1)C(=O)c1ccco1 (stereo unspecified) 6.04%
CCOC(=O)c1cc(C)n(-c2ccc(OC)c(OC)c2)c1C 0.75%
CCC(=O)OCC(=O)c1cc(C)n(-c2ccc(Br)cc2)c1C 0.2%
Cc1ccc(-n2c(C)cc(C(=O)COc3c(CO)cc(F)cc3CO)c2C)cc1C 11.4%
COCC(=O)OCC(=O)c1cc(C)n(-c2ccc(Br)cc2)c1C 1.88%
COc1cc(C(=O)Nc2ccccc2-c2nnn(CC(N)=O)n2)cc(OC)c1OC -3.22%
C=CCn1c(-c2cccnc2Cl)nc2cc(Cl)c(Cl)cc21 -5.48%
Cc1noc(C)c1C(=O)NCCCc1ccccc1 6.89%
Cc1cc(C(=O)OCC(=O)N2CC(C)CC(C)C2)c(C)o1 (stereo unspecified) 40.9%
Cc1cc(C(=O)OCC(=O)N2c3ccccc3CC2C)c(C)o1 (stereo unspecified) -1.01%
O=C(O)c1cc2c(ccc3ccccc32)o1 6.36%
Cn1c(=O)cc(SCC(=O)NCC2COc3ccccc3O2)c2ccccc21 (stereo unspecified) -4.89%
O=C(CCC1COc2ccccc2O1)NCC1COc2ccccc2O1 (stereo unspecified) 15.9%
Cc1nn(C)c(C)c1S(=O)(=O)N1CCC(C(=O)NCC2COc3ccccc3O2)CC1 (stereo unspecified) 17.1%
O=C(Cn1ccc2ccccc2c1=O)NCC1COc2ccccc2O1 (stereo unspecified) 10.9%
Cn1c(C(=O)O)c(CC(=O)Nc2ccc3c(c2)OCCO3)c2ccccc21 -6.24%
CCC1Oc2ccc(C)cc2N(CC(=O)NCC2COc3ccccc3O2)C1=O (stereo unspecified) 16.1%
Cn1c(=O)oc2cc(S(=O)(=O)N3CCC(C(=O)NCC4COc5ccccc5O4)CC3)ccc21 (stereo unspecified) 3.08%
O=C(CN1C(=O)C2C3C=CC(C3)C2C1=O)NCc1ccccc1 (stereo unspecified) 18.9%
CCOc1ccc(NC(=O)CSc2nc3c([nH]c4ccccc43)c(=O)n2C)cc1 1.51%
CC(C)(C)c1cn(-c2ccccc2)c(=S)[nH]1 1.06%
O=c1c(Cc2ccc(F)cc2)c(O)ccn1Cc1ccc(F)cc1 -0.83%
CS(=O)(=O)N1CCC(C(=O)O)CC1 -6.86%
CCOC(=O)c1c(NC(=O)CC2SC(N)=NC2=O)sc2c1CCC(C)C2 (stereo unspecified) 3.54%

— PubChem BioAssay AID1619 (SRMLSC, 2009)
